Screening results as filed in PubChem BioAssay.
This excerpt belongs to a sample that is enriched for hits.
Shiga toxin inh – inhibitors of Shiga toxin in Vero cells; 9.2% of 290,000 active; inhibition, % at 38.7 µM; Vero cells, Shiga toxin protein synthesis inhibition reporter; in the data active = inhibition mostly above about 28%, no sharp cut-off; inactive = mostly below about 43%; also: 0% is about no effect
RE007 growth inh – less growth of the S. pombe RE007 Vpr strain | S. pombe RE007 Vpr strain, BacTiter-Glo ATP luminescence, 24 h | Potency, µM (titrated, usually from 92.2 µM), for inactives: top-dose activity change, negative = less growth, actives largely listed as inhibitors | 0.21% of 360,000 active | AID 651644; active = well fitted falling curve with a large enough effect; inconclusive = small, poorly fitted or top-dose-only effect; inactive = no such curve, though single readings can be large or run the other way; also: potency is read from the fitted curve at half-maximal effect; % is scaled to controls: 0 for no effect and ±100 for the full control effect; nearly all actives have a fitted effect of over 50% in size
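Fission yeast strain RE007, carrying one chromosomally integrated HIV-1 vpr copy, was seeded at OD 0.01 in PMG+AL medium with 23 nL pinned compound. After 24 h at 30 °C and 99% humidity, viability was read by BacTiter-Glo luminescence.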
Cycloheximide cs – counter-screen for Shiga toxin inhibitors: cycloheximide protein synthesis inhibition; cell reporter, cycloheximide protein synthesis inhibition counterscreen; max response, %; 12% of 300,000 active; AID 2314; in the data active = max response mostly above about 13%, no sharp cut-off; inactive = mostly below about 14%; also: read at 38.3 µM for the half of the compounds with a filed dose; 0% is about no effect
Giardia FBPA inh – inhibitors of Giardia lamblia fructose-1,6-bisphosphate aldolase; A8B2U2; purified Giardia FBPA; Potency, µM (highest dose often 59.6 µM), inactives show top-dose activity, negative = inhibition, hits mostly inhibitors; 0.71% of 290,000 active; also: potency is read from the fitted curve at half-maximal effect; % is scaled to controls: 0 for no effect and ±100 for the full control effect; nearly all actives have a fitted effect of over 55% in size
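40 nM FBPA preincubated 10 min at RT with compound (up to 57.5 uM final), then substrate plus GAPDH/TPI/NAD/arsenate coupling and diaphorase/resazurin added. Fluorescence read after 20 min at RT, 525/598 nm.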
LmPK inhibitor – inhibitors of Leishmania mexicana pyruvate kinase. purified LmPK, Kinase-Glo ATP luminescence, 1 h. 0.37% of 290,000 active. Potency, µM (titrated, usually from 57.5 µM), inactives show top-dose activity change, negative = inhibition, most hits filed as inhibitors; also: potency is read from the fitted curve at half-maximal effect; % is scaled to controls: 0 for no effect and ±100 for the full control effect
Target sequence (Q27686 whole entry, looked up): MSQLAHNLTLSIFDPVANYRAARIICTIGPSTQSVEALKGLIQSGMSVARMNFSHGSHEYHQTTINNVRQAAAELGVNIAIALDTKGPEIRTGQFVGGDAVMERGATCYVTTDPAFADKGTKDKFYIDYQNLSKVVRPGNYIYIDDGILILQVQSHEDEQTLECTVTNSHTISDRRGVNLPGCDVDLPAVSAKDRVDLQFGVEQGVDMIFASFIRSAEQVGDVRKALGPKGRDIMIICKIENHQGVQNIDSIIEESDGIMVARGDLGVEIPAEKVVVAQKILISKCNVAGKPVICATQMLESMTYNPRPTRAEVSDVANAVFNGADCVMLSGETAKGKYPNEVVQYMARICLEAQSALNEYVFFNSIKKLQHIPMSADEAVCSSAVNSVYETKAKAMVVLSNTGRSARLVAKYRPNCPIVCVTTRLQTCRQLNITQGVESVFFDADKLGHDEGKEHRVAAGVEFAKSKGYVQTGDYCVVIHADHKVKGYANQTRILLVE
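qHTS format; LmPK 0.1 nM; substrates PEP 0.5 mM and ADP 0.1 mM. One-hour room-temperature incubation, then coupled luciferase luminescence; 0.5 nM enzyme wells mark activation.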
TbPYK inhibitor – blocks Trypanosoma brucei pyruvate kinase; TbPYK enzyme, Kinase-Glo Plus ATP luminescence, 45 min; Q57TT1; 0.12% of 410,000 active; Potency, µM (highest dose often 76.8 µM), for the others: at the highest dose activity, negative = inhibition, actives largely listed as inhibitors; also: potency is read from the fitted curve at half-maximal effect; % is scaled to controls: 0 for no effect and ±100 for the full control effect; nearly all actives have a fitted effect of over 50% in size
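Readout: single end-point luminescence (Kinase-Glo Plus, 10 min). Reaction conditions were TbPYK/substrate plus 130 uM ADP, 45 min at RT, pH 7.2 TEA buffer. No-enzyme wells served as controls, and data were normalized before concentration-response fitting.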
Numbers without * were called inactive; ? = inconclusive; nt = not tested or not shown; + = active, no number; [ ] = another dose, or the depositor's remark. Unless noted, calls follow the shape of the dose curve; as a rule, active = well fitted curve in the direction sought with a large enough effect; inconclusive = small, poorly fitted or top-dose-only effect, or another doubt; inactive = no such curve, though single readings can be large; an effect the other way counts as inactive or inconclusive.

SMILES | Shiga toxin inh | RE007 growth inh | Cycloheximide cs | Giardia FBPA inh | LmPK inhibitor | TbPYK inhibitor
O=[N+]([O-])c1ccccc1OCc1nc(-c2cccs2)no1 | 179* | ? | 61* | -7% | -13% | -1%
Cc1ccc(-c2nc(NC(=O)c3nn(C)cc3[N+](=O)[O-])sc2C)cc1 | -15 | 5% | -5 | 0% | 3% | -4%
O=C(Cc1ccc(F)cc1)NCCc1csc2nc(-c3ccc(Cl)cc3)nn12 | nt | nt | nt | nt | nt | 1%
Cc1ccc(S(=O)(=O)N/N=C\c2ccc3c(c2)OCO3)cc1 | 41 | -23% | 16* | -6% | -7% | 0%
COCCn1c(=O)c(-c2ccc(OC)cc2)nc2cnc(N3CCN(C)CC3)nc21 | nt | nt | nt | 3% | nt | nt
COc1cccc2cc(C(=O)CS(=O)(=O)c3ccc(C(C)(C)C)cc3)c(=O)oc12 | -13 | 4% | -1 | nt | -13% | 0%
COc1ccc(NC(=O)C2CC(c3c(F)cccc3Cl)=NO2)cc1OC (configuration not stated) | nt | -13% | 21* | 0% | -3% | 6%
Cc1noc(C)c1-c1nnc(-c2ccc(OC(F)(F)F)cc2)o1 | -10 | 1% | -1 | 4% | -5% | 5%
Brc1ccc(-c2nc(-c3ccccn3)no2)o1 | -6 | ? | 14* | 7% | 32µM* | -13%
O=C(Nc1nc(-c2ccc(S(=O)(=O)N3CCCC3)cc2)cs1)c1ccco1 | 22* | -2% | 5.2* | -4% | 6% | -7%
CC1CCCC(C)N1C(=O)CSc1nnc(-c2cccs2)o1 (configuration not stated) | 51* | 7% | 35* | 6% | -3% | -4%
Cc1ccccc1C(=O)c1c[nH]c(C(=O)N=CN(C)C)c1 | -13 | 1% | -2 | -7% | -3% | -3%
COc1ccc(OCc2cc(C(=O)NCc3nc(C)cs3)no2)c(Cl)c1 | 98* | -12% | 52* | nt | -12% | 6%
Cc1ccc(S(=O)(=O)N2CCOCC2)cc1C(=O)OCCOc1cccc(Cl)c1 | nt | -11% | nt | nt | nt | 2%
Cc1ccsc1/C=N/Nc1cccc(C(=O)O)c1 | 118* | 0% | 56* | 14% | -7% | -20%
CC(=O)NCCC(=O)Nc1nc(-c2ccccc2Cl)cs1 | 22 | 7% | 8 | -2% | -1% | -4%
CCOC(=O)N1CCN(C(=O)CSCC(=O)Nc2nc(-c3ccc(Cl)s3)cs2)CC1 | -15 | 10% | 14* | -5% | -1% | 0%
CCNc1nnc(CSc2nc3ccccc3s2)s1 | 60* | 11% | 37* | 1% | -2% | 3%
Cc1ccc(-c2noc(C(C)NC(=O)c3ccco3)n2)cc1 (configuration not stated) | nt | nt | nt | nt | nt | -5%
CC(Oc1ccccc1)C(=O)Nc1ccc(OCc2cc(=O)n3ccsc3n2)cc1 (configuration not stated) | nt | nt | nt | nt | nt | -1%
Cc1cccc(N(C)C(=O)Cc2c(C(=O)O)[nH]c3ccccc23)c1 | nt | nt | nt | nt | nt | -1%
CCCCCCCCCCCC | 31 | nt | -6 | 0% | nt | nt
CC(C)c1ccc(C2N=C(N)Nc3nc4ccccc4n32)cc1 (configuration not stated) | nt | nt | nt | nt | nt | -3%
O=c1sc2ccccc2c(=O)n1Cc1ccccc1F | 3 | -5% | 8 | 1% | 1% | -3%
O=C(NC(=S)NCCC1=CCCCC1)c1cncc(Br)c1 | + | 15% | 18* | 5% | 2% | -6%
SMILES | Shiga toxin inh | RE007 growth inh | Cycloheximide cs | Giardia FBPA inh | LmPK inhibitor | TbPYK inhibitor
COc1ccc(C2=NN(CC(=O)NCCCN(C)c3ccccc3)C(=O)CC2)cc1 | nt | nt | nt | nt | nt | 3%
O=C(CCCN1C(=O)c2ccccc2C1=O)N1CCC(c2ccccc2)C1 (configuration not stated) | -22 | 1%[3.69 µM] | -2 | 1% | 3% | nt
CCOC(=O)C1CCCN(Cc2cn3c(-c4cccc(Br)c4)nnc3s2)C1 (configuration not stated) | nt | nt | nt | nt | nt | 0%
CN(C)CCNc1cnn(-c2ccccc2)c(=O)c1Cl | 55 | -8% | 17* | 6% | 6% | 6%
Cc1ccc(Cl)c(OCC(=O)NCc2ccco2)c1 | 33 | -1% | 24* | 6% | 7% | -12%
Cc1ccc(C)c(OCc2cc(C(=O)N3CCN(c4ccccc4C)CC3C)no2)c1 (configuration not stated) | 113* | -13% | 31* | -4% | 1% | 5%
